Consider 57 compounds from ChEMBL document CHEMBL4513216, “Probing the Open Global Health Chemical Diversity Library for Multistage-Active Starting Points for Next-Generation Antimalarials” (ACS Infect Dis, 2020).

The campaign covered roughly 69,000 compounds. About 8,600 (12%) showed an effect of 50% or more. For the sample, strong results were picked, then their nearest neighbours and some compounds at random.

The assay deals with Plasmodium berghei. Briefly: Screen against P. berghei liver stage (PbLuc), transformed with Luciferase, at 10uM. In kind it is functional, HepG2. As to conditions: tested at 10 uM.
Consider `Cc1noc(C2CCC3(CCN(C(=O)c4cnn(C)c4)CC3)O2)n1` (configuration not stated), for which the INHIBITION was 44.1%.

For `CCOc1ccc2nc(CN3CCC(CNC(C)=O)C3)ccc2c1` (configuration not stated), the INHIBITION is 51.5%.

Turning to `CCOCC(O)CN1CCN(C(=O)c2ccccc2F)CC1` (configuration not stated), the INHIBITION was determined as -35.7%.

Take `CCCOc1cc(C)ccc1NC(=O)N(C)C`: the INHIBITION is listed as 24.2%.

Take `CC(C)N(CCC#N)C(=O)c1cnc(-c2ccc3c(c2)OCO3)s1`: the INHIBITION is listed as -73.9%.

In the case of `CC(CNC(=O)c1ccc(F)cc1Cl)N1CCCC1` (configuration not stated), the INHIBITION turned out to be 35.6%.

On to `COCCNc1ncc(-c2cccc(F)c2)c(-c2nccn2C)n1`, for which the INHIBITION is on record as 25.8%.

On to `c1cc(CCN2CCN(c3ccc4nncn4n3)CC2)ccn1`, for which the INHIBITION turned out to be -33.7%.

`CC(C)c1nc(CN2CCC(c3ccnn3CCO)CC2)no1`: the INHIBITION is given as 38.5%.

For the compound `CN(CCc1cnn(C)c1)C(=O)CN1C(=O)OC[C@@H]1c1ccccc1`, the INHIBITION amounted to 50.8%.

With `CC(C)CNC(=O)c1cn(-c2ccccn2)c(=O)c2ccccc12`, the INHIBITION is 13.9%.

For `Cc1cnn(CC2CN(Cc3ccc(C(N)=O)cc3)CCO2)c1` (configuration not stated), the INHIBITION came to 37.4%.

Take `O=C(CCc1cccnc1)N1CCC(c2cnccn2)CC1`: the INHIBITION came to 15.9%.

As to `CC(C)(C)OC(=O)N1CC(=O)N(CCc2ccccc2)CC(O)C1` (configuration not stated), the INHIBITION was found to be 9.36%.

In the case of `Cc1ccc(CN2CC[C@@H](O)[C@@H]2Cc2ccccc2)o1`, the INHIBITION was 42.3%.

`CCn1cc(NC(=O)C(C)n2ncc(Cl)c2C)c(C(=O)NCC(C)C)n1` (configuration not stated): the INHIBITION is 11%.

As to `Cc1nc(-c2cc(C(=O)N3CCCN(C)CC3)c3ccccn23)cn1C`, the INHIBITION is 21.7%.

Consider `CN(C)c1ccc2c(c1)CN(C(=O)c1ccnnc1)C2c1cnco1` (configuration not stated), for which the INHIBITION is listed as -0.554%.

On to `Cn1ccnc1CN1CCCC1c1noc(C2CC2)n1` (configuration not stated), for which the INHIBITION worked out at 7.64%.

Consider `c1ccc(CN2CCc3ncnc(-c4ccoc4)c3CC2)nc1`, for which the INHIBITION stood at 12.4%.

As for `Cc1[nH]c(=O)[nH]c(=O)c1CN1CCCC(CCc2c(F)cccc2F)C1` (configuration not stated), the INHIBITION was 6.8%.

As for `COc1ccc(C2CCCCCN2CCCNS(C)(=O)=O)cc1` (configuration not stated), the INHIBITION is given as 0.914%.

Take `CC(C)CCN(CCC(C)C)Cc1nc2c(cnn2C)c(=O)[nH]1`: the INHIBITION was -11.58%.

With `CC(C)(CNC(=O)c1ccc(Cl)o1)NC(=O)OC(C)(C)C`, the INHIBITION is -60.9%.

On to `COc1ccc(C(C)NC(=O)C2CCN(S(C)(=O)=O)CC2)cc1C` (configuration not stated), for which the INHIBITION came to 68.1%.

For `COCCCN(Cc1ccc(F)cc1Cl)C1CCS(=O)(=O)C1` (configuration not stated), the INHIBITION is 34.9%.

For `Cc1c(C)n2c(SCC(=O)N3CCC(C)CC3)nnc2[nH]c1=O`, the INHIBITION is -5.1%.

Consider `COc1ccc2c(c1)OCC(Cc1cncc(N)c1)C2` (configuration not stated), for which the INHIBITION turned out to be 61.1%.

In the case of `Cc1oc(C)c(C(=O)NCc2cccnc2N(C)C)c1C`, the INHIBITION is recorded as 50.4%.

Take `CC(C)c1nc(C2CCCN(C(=O)CCc3cscn3)C2)no1` (configuration not stated): the INHIBITION is recorded as -43.5%.

Consider `Cc1cc(CNC(=O)NC(C)c2ccc(N3CCOCC3)cc2)no1` (configuration not stated), for which the INHIBITION amounted to 35.1%.

Turning to `Fc1ccc(C(NCc2nnc(-c3ccco3)o2)C2CCC2)cc1` (configuration not stated), the INHIBITION is 82.3%.

In the case of `Cc1cc(-c2cnc(C)nc2CN(C)C(=O)c2cc(C3CC3)on2)on1`, the INHIBITION is listed as -18.9%.

With `Cc1cnn(CC2CN(CC(=O)N(C)Cc3ccccc3)CCO2)c1` (configuration not stated), the INHIBITION is reported as 13.3%.

As for `Cc1csc(N2CCC(CCN3CCCC3=O)CC2)n1`, the INHIBITION was -40.5%.

Consider `Cc1nn(C)c2cn(C(C)C(=O)NCc3cccc(F)c3)nc12` (configuration not stated), for which the INHIBITION turned out to be 58.2%.

As to `CC1COCCN1c1ncnc2sccc12` (configuration not stated), the INHIBITION came out at 49.1%.

On to `Cc1ncsc1C(=O)OCCN1CCCc2ccccc21`, for which the INHIBITION is reported as 41.3%.

Turning to `CNC(=O)CCc1cc(C)nc(C2CCN(CC(=O)N(C)C)CC2)c1`, the INHIBITION is recorded as 23.3%.

In the case of `COCC1c2c(cnn2C)CCN1C(=O)c1cscn1` (configuration not stated), the INHIBITION is on record as 56.6%.

As to `COc1ccc(OC)c(C(=O)N2CCC(Nc3cccnc3)CC2)c1`, the INHIBITION turned out to be -5.08%.

Turning to `CC(=O)N1CCCC(c2ccc(CO)c(-c3c(C)noc3C)n2)C1` (configuration not stated), the INHIBITION came to 18.4%.

On to `O=C(COC[C@H]1CC[C@H]2[C@H](CCN2c2ncccn2)O1)N1CCCC1`, for which the INHIBITION amounted to 1.81%.

For `Cc1c(F)cc(C(=O)O)cc1S(=O)(=O)Nc1ccccc1`, the INHIBITION came to 20.265%.

On to `CC(CCc1ccccc1)NC(=O)CNCCCN1CCOCC1` (configuration not stated), for which the INHIBITION is given as 32.7%.

As for `N#Cc1ccc(C(=O)N2CCc3c(COCC4CC4)cncc3C2)cc1`, the INHIBITION came out at 43%.

In the case of `Cc1cccc(C2(C(=O)NCC3CN(C)CCO3)CC2)c1` (configuration not stated), the INHIBITION is on record as 19.8%.

As for `OCc1ccc(CN2CCC(n3cc(C4CCCCC4)nn3)CC2)o1`, the INHIBITION was 48.8%.

On to `O=C(O)c1ccc(-c2cscn2)cc1`, for which the INHIBITION came out at -36.1%.

`O=C(NC1CCN(C2CC2)CC1)c1cc(Cl)ccc1-n1cnnn1`: the INHIBITION was determined as 62.8%.

As to `Cc1c(C)n(Cc2ccncc2)c2nc3c(c(N)c12)CCCCC3`, the INHIBITION came out at 70.3%.

For `CN1CCCN(c2nccc(-c3cncnc3C3CCCCC3)n2)CC1`, the INHIBITION is 50.1%.

`COc1ccc(C(=O)CN(C2=NCCCCC2)c2ccccc2)cc1`: the INHIBITION was found to be 20.1%.

Consider `CNC(=O)c1ccc(C(=O)N2CCCC(n3nc(C)cc3C)C2)cn1` (configuration not stated), for which the INHIBITION came out at -11.9%.

`CN1C[C@@H]2CN(C(=O)NCc3ccccc3)CCC[C@]2(C(=O)O)C1`: the INHIBITION was 5.63%.

For `Cc1cnn(CCNCc2cc(C#N)ccc2F)c1`, the INHIBITION came out at 34.15%.

`CC(C)c1csc(C2CCCN(C(=O)c3ccc[nH]3)C2)n1` (configuration not stated): the INHIBITION came out at 59.1%.
